From PubChem BioAssay AID1508619 (National Center for Advancing Translational Sciences (NCATS), 2020)
Inconclusive results are not listed. Entries that show only a call come without a potency. Activity calls are given as the source filed them. Calls follow the shape of the dose curve; as a rule, active = well fitted inhibition curve with a large enough effect; inconclusive = small, poorly fitted or top-dose-only effect; inactive = no such curve, though single readings can be large or run the other way.

assay: Counterscreen qHTS for Identification of Calcium Integrin Binding Protein 1 (CIB1) Competitor; details: series mostly up to 114 µM
Summary of the method: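 Compounds (final up to 114 uM) preincubated 15 min at room temperature with 1 uM CIB1-GST in calcium-containing HEPES pH 7.4 buffer; 100 nM scrambled FITC peptide added, and fluorescence polarization (480/540) measured after another 15 min.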
Potency is read from the fitted curve at half-maximal effect.

Compound | Potency
CN1CCCN(C(=O)c2cccc(-c3ccc(C=C4C(=O)Nc5ccc(Cl)cc54)o3)c2)CC1 | 35.5 µM (active)
CC(OC(=O)c1ccc(S(C)(=O)=O)c([N+](=O)[O-])c1)C(=O)NC1C2CC3CC(C2)CC1C3 (stereo not drawn) | inactive
O=[S+]([O-])(Nc1nccs1)c1ccc(NCc2cc(Cl)cc(Br)c2O)cc1 | inactive
O=C(O)c1ccccc1SC1=NS(=O)(=O)c2ccccc21 | inactive
CC(=O)Nc1sc2c(c1-c1nc3ccccc3s1)CNC2 | inactive
O=C(Cc1ccc(Cl)c(Cl)c1)Nc1ccc(S(=O)(=O)Nc2cccc(C(=O)O)c2)cc1 | inactive
CCc1oc2ccccc2c1C(=O)c1cc(I)c(O)c(I)c1 | 100 µM (active)
COc1ccc(NC(=O)c2[nH]c(C)c(C(C)=O)c2C)cc1[S+](=O)([O-])Nc1ccccc1C#N | inactive
C=Cc1c(C)c2cc3[nH]c(cc4nc(cc5nc(cc1[nH]2)C(C)=C5CCC(=O)O)C(CCC(=O)O)=C4C)c(C)c3C=C | 25.1 µM (active)
O=C(NNC(=O)c1nc2ccccc2[nH]1)OCc1ccccc1 | inactive
N#Cc1ccc(NS(=O)(=O)c2ccc(NC(=O)Cc3ccc(Cl)c(Cl)c3)cc2)cc1 | inactive
OCCOCCN1CCN(C(c2ccccc2)c2ccc(Cl)cc2)CC1 (stereo not drawn) | inactive
COC(=O)c1ccc2c(c1)S(=O)(=O)N=C2Sc1cc(C)ccc1C | inactive
CN1CCc2cccc3c2[C@H]1Cc1ccc(O)c(O)c1-3 | inactive
O=c1c(O)c(-c2ccc(O)c(O)c2)oc2cc(O)cc(O)c12 | inactive
Fc1ccc(NC(=S)Nc2nnc(-c3ccncc3)s2)cc1C(F)(F)F | inactive
O=S(=O)(Nc1nc2ccccc2s1)c1ccc(NCc2ccc(Br)cc2O)cc1 | inactive

Compound | Potency
CCc1ccc(C=C2SC(=S)NC2=O)cc1 | inactive
CCC(=O)NC(c1cccs1)c1cc(Br)c2cccnc2c1O (stereo not drawn) | inactive
O=C1CCCC2=C1C(c1ccn[nH]1)N=C(Nc1nc3ccccc3o1)N2 (stereo not drawn) | inactive
CC1CCC2(C1)N=C(Nc1nc3ccccc3o1)NC1=C2C(=O)CCC1 (stereo not drawn) | inactive
O=[S+]([O-])(NCc1nccs1)c1ccc(Nc2nc(-c3ccccc3)cs2)cc1 | 50.1 µM (active)
COC(=O)c1ccc(O)c2ncc(-c3ccc(C(=O)N4CCNCC4)cc3)cc12 | inactive
Cc1nc(C(=O)NCC(=O)O)c(O)c2ccc(Oc3ccccc3)cc12 | inactive
CC(C)(O)CCc1ccc(OCc2cc(-c3cccc(OC(F)F)c3)c3ncccc3c2)cc1 | inactive
Cc1ccc(S(=O)(=O)Nc2cnccc2C(=O)Nc2ccc(-c3nn[nH]n3)cc2)cc1 | inactive
CN(C)c1cnc2c(O)cccc2c1 | inactive
O=c1[nH]nc(Sc2ncc([N+](=O)[O-])s2)n1-c1ccc2c(c1)OCCO2 | inactive
CN1CCC(N(Cc2cccs2)c2ccccc2)CC1 | inactive
N#Cc1cnc(NS(=O)(=O)c2ccc(NC(=O)Cc3ccc(Cl)c(Cl)c3)cc2)s1 | inactive
CCCCCCCCCCCCCCCC[N+](C)(C)CCN(Cc1ccc(OC)cc1)c1ncccn1 | inactive
COc1cc([C@H]2Oc3cc([C@H]4Oc5cc(O)cc(O)c5C(=O)[C@@H]4O)ccc3O[C@@H]2CO)ccc1O | inactive
O=C1c2cccc(O)c2C(=O)c2c(O)cc(CO)cc21 | inactive
